Values joined by “and” are separate entries in the source; they are usually repeats but may differ in a detail not shown here. Identical values can stand only once. The whole screen tested about 34,000 compounds, of which about 290 (0.85%) showed an effect of 50% or more. The sample holds strong results, similar compounds and a random draw of the others, so the mix is not that of the screen.
Test system: Plasmodium falciparum
Assay: Plasmodium falciparum sporozoite viability assay
Format: functional, organism-based
Set-up: scale not given: in the data most compounds retested in dose-response had high values

Row | SMILES | Percent Effect | Percent Effect (10 mM as filed; unlikely as a test dose)
1 | NC(=O)C1CCN(Cc2csc(-c3ncccn3)n2)CC1 | – | -22.27% and -16.43% and -15.46%
2 | O=C(NCc1ccccn1)c1cnc(C2CCCN2)cn1 (stereo not given) | -5.932% | –
3 | COCCN1CCN(C(C)C(=O)Nc2ccnn2C(C)C)CC1 (stereo not given) | -4.51% | –
4 | Cc1ccc(NC(=O)CSCc2cccnc2)nc1 | – | -29.55% and -38.68%
5 | CCOC(=O)c1sc2ccsc2c1CNC(=O)CCOC | -1.34% | –
6 | CCN1CCC(CNC(=O)Nc2cc(C)on2)C1 (stereo not given) | 13.21% | –
7 | OC1CCCOC12CCN(CCCOc1ccccc1F)CC2 (stereo not given) | 2.153% | –
8 | CCOc1ccc(Cl)cc1CCNC(=O)Cn1nc(C)ccc1=O | -8.218% | –
9 | CN(C)CCNC(=O)[C@H]1C[C@@H]2CN(C(=O)NCc3ccccc3)C[C@H]1O2.O=C(O)C(F)(F)F | -11.68% | –
10 | CC(=O)NCCC(=O)NCc1cc(Br)ccc1OC(F)F | -22.55% | –
11 | COc1c(C2CCCN2Cc2noc(C(C)C)n2)c(C)nn1C (stereo not given) | 4.307% | –
12 | CCn1c(C2CCN(C(=O)c3cc(CC(C)C)on3)CC2)nn(C)c1=O | – | -0.7877% and 5.537%
13 | Cc1cc(-c2cnc(N3CCNC(=O)C3)nc2-c2sccc2C)on1 | 7.472% | –
14 | CC(=O)NC1CCCN(C(=O)NCc2cccnc2N(C)C)C1 (stereo not given) | -28.43% | –
15 | O=C(c1ccc(C2CCCO2)s1)N1CCN(c2ccccc2F)CC1 (stereo not given) | – | 80.46% and 89.28% and 82.47%
16 | Cc1cc(C)n(CC2CCCCN2CCc2ccncc2)n1 (stereo not given) | 5.224% | –
17 | Cc1ccc(Nc2nccc(C3CCN(C(=O)CO)C3)n2)nc1 (stereo not given) | – | -6.369% and -30.39% and -30.26%
18 | CN(C)C(=O)CN1CC[C@]2(CN(CC3CC3)C[C@H]2c2ccccc2)C1=O.O=C(O)C(F)(F)F | 2.654% | –
19 | Cc1ccc2c(c1)C(=O)NCC1(CCN(C(=O)c3cc(C)no3)CC1)O2 | 21.42% | –
20 | Cc1cnn(CC2CN(CC(=O)Nc3ccnn3C(C)C)CCO2)c1 (stereo not given) | 2.692% | –
21 | c1cc(C2CCN(c3cnccn3)CC2)ccn1 | 11.86% | –
22 | Cc1ccc(-c2nc(CN3CCCC3Cn3cc(C)cn3)no2)cc1 (stereo not given) | -11.03% | –
23 | O=C1NCCN2CCN(C(=O)NCCc3ccccc3)CC12 (stereo not given) | – | 64.04% and 69.93%
24 | OC[C@@H]1CCCN1c1ccc(-c2nc(CCc3ccccc3)no2)cn1 | -12.02% | –
25 | OCC1CCCN1c1cc(NCCc2nccs2)ncn1 (stereo not given) | – | 21.04% and 15.76%

Row | SMILES | Percent Effect | Percent Effect (10 mM as filed; unlikely as a test dose)
26 | CC(C)CN(C)Cc1nc2c(cnn2C)c(=O)[nH]1 | 7.587% | –
27 | COc1ccc(C(C(=O)O)N2CCC(Cn3cccn3)CC2)cc1F (stereo not given) | – | -7.781% and -11.29%
28 | CNC(=O)CCC(=O)N1CCOC(c2ccc3cc(OC)ccc3c2)C1 (stereo not given) | – | 98.94% and 98.67% and 101%
29 | Cc1nn(CC(C)C)c(N(C)C)c1CNCc1ccc2c(c1)OCO2 | -0.9874% | –
30 | CNS(=O)(=O)c1ccc(C(=O)N2CCCCC2c2ccc(C)cc2)o1 (stereo not given) | -0.2417% | –
31 | N#Cc1c(C2CCOC2)cc(-c2ccc(N3CCCCC3)cc2)nc1N (stereo not given) | – | 29.44% and 63.96% and 52.39%
32 | CCC1CN(C(=O)c2ccc(O)cn2)CCC(=O)N1Cc1ccccc1 (stereo not given) | – | 75.08% and 82.46%
33 | Cc1nc(C)n(CC2CCCN(Cc3ccccc3C#N)C2)n1 (stereo not given) | 4.939% | –
34 | O=C(c1cc(-c2cccnc2)[nH]n1)N1CCCC(c2cnccn2)C1 (stereo not given) | 12.79% | –
35 | c1ccc(-c2nccc(N3CCc4c(ncn4C4CC4)C3)n2)cc1 | – | 47.31% and 54.94% and 44.8%
36 | CCn1cnnc1C1CCN(C(=O)COCCc2ccccc2)CC1 | – | -3.699% and -24.35% and -22.69%
37 | CC(C)N1CCN(C)CC(Cc2cc(N(C)C)ncn2)C1 (stereo not given) | 2.091% | –
38 | Cc1ccnc(NC(=O)c2cncc(C3CCNCC3)n2)c1 | 28.13% | –
39 | Cc1nn(C)cc1-c1cncn1CCc1ccc2c(c1)OCCO2.Cl | – | 35.23% and 54.6% and 46.78%
40 | CC(C)Oc1ccc(CNC(=O)NCC(C)(C)C(N)=O)cc1F | -18.14% | –
41 | CC(NC(=O)Nc1ccc(OC2CCCC2)cc1)c1nc[nH]n1 (stereo not given) | – | 68.07% and 85.04%
42 | COCCOc1ccc(S(=O)(=O)Nc2cccc(O)c2F)cc1C | – | 65.91% and 54.13%
43 | NC(=O)CN1CCCC(c2ccnc(Nc3ncccn3)c2)C1 (stereo not given) | – | 24.34% and 12.28% and 9.246%
44 | O=C(CC1CC1)N1Cc2nccn2CC(Cn2ncccc2=O)C1 (stereo not given) | 1.18% | –
45 | c1cc(-c2cn[nH]c2)ncc1CN1CCCCC1 | – | -7.187% and -9.51%
46 | COc1cccc(O[C@H]2CCN(c3nc(C)cc(C)n3)CC[C@@H]2O)c1 | 11.61% | –
47 | Cc1ccnn1-c1ccc(C(=O)N2CCCC(n3ccnc3)C2)cc1 (stereo not given) | 2.837% | –
48 | COc1ncccc1NC(=O)C1CC1 | 5.184% | –
49 | CC(CO)CN(Cc1ccccc1)Cc1cnc2ccccc2n1 (stereo not given) | – | 33.49% and 37.4%
50 | CC(C)NC(=O)c1csc(NC2CC2)n1 | -5.904% | –

Row | SMILES | Percent Effect | Percent Effect (10 mM as filed; unlikely as a test dose)
51 | Cc1nc(-c2ccncc2)ncc1C(C)NC(=O)CN1CCCC1=O (stereo not given) | -5.692% | –
52 | Cc1ccc(Nc2nccc(C3CN(C(C)C)C3)n2)nc1 | 10.21% | –
53 | COc1ccccc1-n1cc(C(=O)NCCCn2nc(C)nc2C)cn1 | 3.022% | –
54 | Cc1nc(CN2CCC3(CC2)NC(=O)CC3c2cccnc2)cs1 (stereo not given) | -8.123% | –
55 | COc1ccc(CN(C)[C@@H]2CN(C(=O)c3cnn(C)c3)C[C@H]2O)cc1 | 2.355% | –
56 | CC(=O)N1CCOC(c2cc(N3CC(O)C3)nc(C)n2)C1 (stereo not given) | -19.49% | –
57 | CCn1ccc(C(=O)N(C)Cc2cnn(-c3cccc(OC)c3)c2)n1 | – | -38.3% and -41.56%
58 | CCN(CC)CCCNCc1cc2cc(C)cc(C)c2[nH]c1=O | 11.75% | –
59 | CO[C@H]1C[C@@H](O)C12CCN(C(=O)NCc1ccco1)CC2 | 8.391% | –
60 | O=C(c1cn(-c2ccccc2Cl)nn1)N1CCSCC1 | – | -17.97% and -41.49%
61 | Cc1ccc(NS(=O)(=O)c2cc3c(c(C(=O)O)c2)OCCO3)cc1F | 6.057% | –
62 | O=c1cc(N2CCCC2)cnn1CCc1cccc(F)c1 | – | 40.92% and 61.99%
63 | Cc1cn2c(n1)CCC(NC(=O)c1cc[nH]n1)C2 (stereo not given) | 2.695% | –
64 | CN1CCC(c2cccc(-c3cccc(C(=O)O)c3)n2)CC1 | 10.86% | –
65 | Cc1ccc(Nc2nccc(C3CCN(C(=O)CN)C3)n2)nc1.Cl (stereo not given) | – | 81.99% and 45.72% and 74.53%
66 | COc1cccc(Nc2nc(C3CCCNC3)c3sc(C)c(C)n23)c1.Cl (stereo not given) | – | 4.856% and 5.657% and 12.75%
67 | CN1CCCc2cc(CNC(=O)c3cc[n+]([O-])cc3)ccc21 | 8.46% | –
68 | O=C(O)C1CCN(c2ccc(Sc3ccc(Br)cc3)nn2)CC1 | – | -3.247% and -5.657%
69 | CN1CCN(C2CCN(CCOc3ccccc3)CC2)C1=O | 2.798% | –
70 | COc1c(CNCc2ccc3c(c2)OCCO3)c(C(C)C)nn1C | 14.99% | –
71 | O=C1CN(c2ccc(CNC(=O)NCCO)cc2)CCN1 | 1.887% | –
72 | Cc1ccc(CN2CCCC(c3cncc(C)n3)C2)cn1 (stereo not given) | 7.699% | –
73 | NC(=O)c1ccc(NC(=O)Cn2cc(I)cn2)cc1 | – | 84.67% and 86.35% and 89.46%
74 | Cc1cc(OCCC(=O)NCc2ccc(F)cc2)nnc1C | 1.961% | –
75 | Cc1ccncc1CN1CCOCC1c1[nH]ncc1C (stereo not given) | -4.491% | –
